The whole screen tested about 5,500 compounds, of which about 2,000 (36%) were called active. Not shown: some 18% with an inconclusive outcome. Rule as the data show it: active = normalized growth mostly below about 0.91 (no sharp cut-off); inconclusive = no clear call, values can overlap the other calls; inactive = mostly above about 0.92. The list shows a part of the results.
Test: chemical genetic growth profiling, strain panel (AID 1159580);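 also: tested at 20 µM; growth read once vehicle control cultures reached saturation at 30 °C; 1 = growth at the plate median or of vehicle wells; lower values mean less growth of the strain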
Conditions: S. cerevisiae deletion strains, growth OD

Measured: normalized growth

C[C@@H]1CC2C3CCC4=CC(=O)C=C[C@]4(C)[C@@]3(F)[C@@H](O)C[C@]2(C)[C@H]1C(=O)CO (stereo not given in full)
inactive: locus YAL021C, strain ccr4, active compounds read low 1 | locus YAL026C, strain drs2, active compounds read low 0.998 | locus YAL030W, strain snc1, active compounds read low 0.998 | locus YBL061C, strain skt5, active compounds read low 0.999 | locus YBR009C, strain hhf1, active compounds read low 0.997 | locus YBR023C, strain chs3, active compounds read low 0.995 | locus YBR171W, strain sec66, active compounds read low 0.986 | locus YBR231C, strain swc5, active compounds read low 0.988 | locus YBR279W, strain paf1, active compounds read low 0.997 | locus YCL011C, strain gbp2, active compounds read low 0.993 | locus YCL016C, strain dcc1, active compounds read low 1.01 | locus YCL061C, strain MRC1, active compounds read low 0.994 | locus YCL069W, strain vba3, active compounds read low 1 | locus YCR088W, strain abp1, active compounds read low 0.992 | locus YDL005C, strain med2, active compounds read low 0.997 | locus YDL040C, strain nat1, active compounds read low 0.996 | locus YDR001C, strain nth1, active compounds read low 0.987 | locus YDR069C, strain doa4, active compounds read low 0.999 | locus YDR137W, strain rgp1, active compounds read low 0.979 | locus YDR159W, strain sac3, active compounds read low 0.998 | locus YDR195W, strain ref2 0.965 | locus YDR297W, strain sur2, active compounds read low 0.996 | locus YDR334W, strain swr1, active compounds read low 1 | locus YDR335W, strain msn5, active compounds read low 1 | locus YDR392W, strain spt3, active compounds read low 0.976 | locus YEL003W, strain gim4, active compounds read low 0.999 | locus YEL037C, strain rad23, active compounds read low 1 | locus YEL061C, strain CIN8 (second series), active compounds read low 0.996 | locus YER015W, strain faa2, active compounds read low 0.999 | locus YER016W, strain bim1, active compounds read low 1 | locus YER111C, strain swi4, active compounds read low 0.982 | locus YER155C, strain BEM2 (second series), active compounds read low 0.994 | locus YFR010W, strain ubp6, active compounds read low 0.989 | locus YGL167C, strain pmr1, active compounds read low 0.996 | locus YGL173C, strain kem1, active compounds read low 0.987 | locus YGL227W, strain vid30, active compounds read low 0.989 | locus YGL240W, strain doc1, active compounds read low 1 | locus YGL253W, strain hxk2, active compounds read low 1.01 | locus YHR013C, strain ard1, active compounds read low 1 | locus YHR027C, strain rpn1, active compounds read low 0.995 | locus YHR030C, strain SLT2, active compounds read low 1.06 | locus YHR079C, strain IRE1, active compounds read low 1.05 | locus YHR142W, strain chs7, active compounds read low 1.01 | locus YJL092W, strain hpr5, active compounds read low 0.998 | locus YJL095W, strain BCK1 (second series), active compounds read low 1.01 | locus YJL095W, strain BCK1, active compounds read low 0.98 | locus YJL115W, strain asf1, active compounds read low 0.996 | locus YJL129C, strain trk1, active compounds read low 1.01 | locus YJL154C, strain vps35, active compounds read low 0.995 | locus YJL164C, strain tpk1, active compounds read low 1.01 | locus YJL166W, strain qcr8, active compounds read low 0.998 | locus YJL187C, strain SWE1, active compounds read low 0.993 | locus YJR066W, strain TOR1, active compounds read low 1.01 | locus YKL160W, strain elf1, active compounds read low 1 | locus YKR026C, strain gcn3, active compounds read low 0.982 | locus YKR091W, strain srl3, active compounds read low 0.996 | locus YLL001W, strain dnm1, active compounds read low 0.982 | locus YLL026W, active compounds read low 0.988 | locus YLL041C, strain sdh2, active compounds read low 0.999 | locus YLR027C, strain aat2, active compounds read low 1.01 | locus YLR113W, strain HOG1, active compounds read low 0.929 | locus YLR221C, strain rsa3, active compounds read low 1.01 | locus YLR258W, strain gsy2, active compounds read low 1 | locus YLR262C, strain YPT6 (second series), active compounds read low 0.985 | locus YLR320W, strain mms22, active compounds read low 0.992 | locus YLR342W, strain FKS1, active compounds read low 1 | locus YLR357W, strain rsc2, active compounds read low 0.999 | locus YLR370C, strain arc18, active compounds read low 0.993 | locus YLR384C, strain iki3, active compounds read low 1 | locus YML120C, strain ndi1, active compounds read low 1 | locus YMR058W, strain fet3, active compounds read low 1 | locus YMR125W, strain sto1, active compounds read low 0.983 | locus YMR129W, active compounds read low 0.995 | locus YMR205C, strain PFK2, active compounds read low 0.973 | locus YMR231W, strain pep5, active compounds read low 0.998 | locus YNL071W, strain lat1, active compounds read low 0.999 | locus YNL183C, strain NPR1, active compounds read low 0.992 | locus YNL209W, strain ssb2, active compounds read low 1 | locus YNL248C, strain rpa49, active compounds read low 0.999 | locus YNL322C, strain KRE1 (second series), active compounds read low 1 | locus YNR049C, strain mso1, active compounds read low 0.999 | locus YOR001W, strain rrp6, active compounds read low 1.01 | locus YOR070C, strain gyp1, active compounds read low 0.997 | locus YOR080W, strain dia2, active compounds read low 0.991 | locus YOR083W, strain WHI5, active compounds read low 1.01 | locus YOR106W, strain vam3, active compounds read low 1.02 | locus YOR231W, strain MKK1, active compounds read low 1.05 | locus YOR265W, strain rbl2, active compounds read low 1 | locus YOR270C, strain vph1, active compounds read low 1.01 | locus YOR290C, strain snf2, active compounds read low 1 | locus YPL051W, strain arl3, active compounds read low 0.999 | locus YPL078C, strain atp4, active compounds read low 1.01 | locus YPL106C, strain sse1, active compounds read low 1.01 | locus YPL240C, strain hsp82, active compounds read low 0.982 | locus YPL256C, strain CLN2, active compounds read low 1.04
